According to PubChem BioAssay (NCI):
About 79,000 compounds went through this panel and 15% of them were active in at least one assay; those are over-represented in the sample as a whole. Unmarked numbers belong to inactive results. Calls of active or inactive are those of the source. Cut-off read from the data, not from the text of the source: active = growth inhibition above about 70%; inactive = the rest. Where a SMILES comes first, the peptide text is derived from it. Bridges are numbered along the chain shown (N, C = ends). [ ]: non-standard residue; d: D form. The star is where a group is joined. ξ: configuration not given here. PhAc = O=C(Cc1ccccc1)*; ξP = O=C(O)C1CCCN1

Experiment: NCI Yeast Anticancer Drug Screen. Data for the sgs1 mgt1 strain (AID 161);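 note: 0% = growth of cultures given vehicle only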
Conditions: S. cerevisiae sgs1 mgt1 strain, at 50.0 µM, active compounds read high
Summary of the method: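 Growth of a repair-deficient yeast mutant was monitored after compound treatment and expressed as inhibition relative to vehicle-treated cultures.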
For `O=CN(c1ccccc1)c1ccccc1`, the growth inhibition was -2.7%. `COC1(OC)CC2C(=O)N(Cc3ccccc3)C1C(S(=O)(=O)c1ccccc1)C2S(=O)(=O)c1ccccc1` (stereo not given) gave a growth inhibition of 45.5%. With `COC(=O)c1c2c(cc3c1CC1(Cc4cc5c(cc4C1=O)CCC5)C3)CCC2` (stereo not given) the growth inhibition was -2.4%. Work on `COc1ccc(CCNC(=O)Cc2ccc(Cl)cc2)cc1OC` yielded a growth inhibition of -9.7%. `Cc1c(Cl)c(C)c(Cc2c(C)c(Cl)c(C)c(Cl)c2O)c(O)c1Cl` gave a growth inhibition of -20.6%. In the case of `CC1OC(OC2C(CO)OC(O[C@H]3CC[C@@]4(C)C(=CC[C@H]5[C@@H]6C[C@@H]7O[C@]8(CC[C@@H](C)CN8)[C@@H](C)[C@@H]7[C@@]6(C)CC[C@@H]54)C3)C(O)C2O)C(O)C(O)C1O` (stereo not given in full), the growth inhibition is reported as -0.75%. `CC1=CC(NCCC(=O)O)NC(=O)N1` (stereo not given) showed a growth inhibition of -18.1%. For `COc1cccc(C2CC(C)(N3CCCC3)Oc3cc4c(cc32)OCO4)c1O` (stereo not given), the growth inhibition was 10%. In the case of `CC(C)[C@H]1CC[C@@](C)(C(=O)O)C1`, the growth inhibition is reported as 15.2%. Compound `CC[N+](C)(CC)CC(O)C[N+]1(C)CC2CCCCC2C1` (stereo not given) has a growth inhibition of 6.2%. Work on `Nc1nc(N)nc(SCC(=O)O)n1` yielded a growth inhibition of 2%. For `COc1nc(NC2OC(CO)C(O)C(O)C2O)c(C(C)=O)c(=O)n1C` (stereo not given), the growth inhibition was 24.1%. Compound `CC(=O)OC1CC2CCC1(c1ccccc1)C2` (stereo not given) has a growth inhibition of 0.4%. Compound `Nc1c(Cl)cc2c(c1Br)C(=O)c1ccccc1C2=O` has a growth inhibition of 1.1%. `Cc1ccc(OC(=O)c2cc([N+](=O)[O-])cc([N+](=O)[O-])c2)cc1` gave a growth inhibition of 13.3%. With `CCOC(=O)CC(=O)C(=O)NNC1=NCCN1` the growth inhibition was 23.6%. For `NCCc1c(-c2cccnc2)[nH]c2ccccc12`, the growth inhibition was -2.75%. Work on `CCCCCCCCCCCCCCCCOc1ccc(-c2cc(=O)n(C)n2C)cc1` yielded a growth inhibition of -19.1%. With `COc1ccc(N2C(=O)/C(=C/c3ccc(N(CCC#N)CCC#N)cc3C)N=C2c2cc([N+](=O)[O-])ccc2Cl)cc1` the growth inhibition was 1.5%. `CSCNC(=S)Nc1ccc(Cl)c(Cl)c1` gave a growth inhibition of 35%. `COc1cc(C(=O)CC(=O)Cc2ccc3ccccc3n2)cc(OC)c1OC` showed a growth inhibition of 0.9%. For `C[N+](C)(C)CC(=O)N/N=C(\C(=O)NC1=C(Cl)C(=O)c2ccccc2C1=O)C(C#N)c1csc(-c2ccc([N+](=O)[O-])cc2)n1` (stereo not given), the growth inhibition was -5.8%. `O=[N+]([O-])c1cccc(-c2csc(NNC3=NC/C(=C/c4ccc5c(c4)OCO5)S3)n2)c1` showed a growth inhibition of 33%. `O=C(Cc1ccccc1)N[C@@H]1COC(=O)C2CCCN2C(=O)[C@@H]2CCCN2C1=O` (stereo not given in full) (PhAc-[dS]-Pro-[ξP]; ester 1-C) showed a growth inhibition of 4.25%. `COc1ccc(C(=O)C(O)c2ccc(OC)cc2)cc1` (stereo not given) gave a growth inhibition of -1.55%. `Cc1ncc([N+](=O)[O-])n1CCNC(=O)CCCCCn1ccnc1[N+](=O)[O-]` showed a growth inhibition of -9.45%. `OC1c2ccccc2-c2ccc(NCc3ccc4c(c3)OCO4)cc21` (stereo not given) gave a growth inhibition of 17.4%. Work on `Cc1cccc(/C=C/c2csnn2)n1` yielded a growth inhibition of -8.4%. `O=[N+]([O-])c1ccc(N/N=C/C2CCCCCC2)c([N+](=O)[O-])c1` gave a growth inhibition of -0.75%. Work on `BrC1(Br)C2CC/C=C/CCCCC21` (stereo not given) yielded a growth inhibition of 20.9%. For `C1=C(c2ccccc2)OC(c2ccccc2)=C(c2ccccc2)[P+]1(c1ccccc1)c1ccccc1`, the growth inhibition was 99.7% (active). `COc1ccc2nc3cccc([N+](=O)[O-])c3c(NCCC(=O)O)c2c1` showed a growth inhibition of 49.9%. For `O=C1CCN(C(=O)C2=CC(=O)OC2)C1`, the growth inhibition was -5.1%. Work on `COC(=O)c1ccccc1NC(=O)Nc1ccccc1` yielded a growth inhibition of 3.25%. Compound `CC1(C)Cc2ccccc2C(C)(Cl)C(=O)N1` (stereo not given) has a growth inhibition of 6.4%. With `COc1cc(C)n2nnnc2n1` the growth inhibition was 0.2%. With `CC1=C(C(=O)OCCc2ccc([N+](=O)[O-])cc2)C(c2cccc([N+](=O)[O-])c2)C(C(=O)OC(C)C)=C(C)N1` (stereo not given) the growth inhibition was 12.8%. `COc1ccc2oc3c(ccc[n+]3C)c(=O)c2c1` showed a growth inhibition of -12.1%. With `C=C(CBr)CCCOCc1ccccc1` the growth inhibition was -7.15%. `CCc1cn(C2CC(CO)C(CO)S2)c(=O)[nH]c1=O` (stereo not given) showed a growth inhibition of 7.85%.
